# Source: PubChem BioAssay (NCI)
# Compounds without any hit were thinned out: in the full panel of roughly 83,000, 20% have a hit.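 Step 1: grow cells in 96-well plates. Step 2: add test compound at a single concentration. Step 3: incubate 48 h. Step 4: record percent growth.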 Values without a mark were called inactive. Active and inactive are the calls of the source. Rule for the calls: active = growth percent below 10; inactive = the rest.
# System: PC-3 prostate
# Test: NCI-60 one-dose screen, 48 h (100 = growth as untreated, 0 = no growth, -100 = all killed)
# Details: 10 µM unless noted
row,SMILES,growth
1,COc1cc2cc(NCc3ccc(Cl)cc3)nc(C)c2cc1OC,37.9%
2,CC(=O)c1cnc2ccc(-c3cc(Cl)c(O)c(Cl)c3)nc2c1NC1CCC(CN(C)C)CC1 (stereo not drawn),-12% [2.5 µM] (active)
3,CCN(CC)c1cc2oc3cc(N)cc(=N)c-3nc2cc1C,39.2%
4,CO[C@H]1C[C@@H]2CC[C@@H](C)[C@@](O)(O2)C(=O)C(=O)N2CCCC[C@H]2C(=O)O[C@H]([C@H](C)C[C@@H]2CC[C@@H](O)[C@H](OC)C2)CC(=O)[C@H](C)/C=C(\C)[C@@H](O)[C@@H](OC)C(=O)[C@H](C)C[C@H](C)\C=C/C=C/C=C/1C,32.6%
5,COc1cccc(NC(=O)Nc2ccc(Nc3ncnc4sc5c(c34)CCN(C(=O)CCl)C5)cc2)c1,90.7%
6,CCN(CC)CCNC(=O)c1c(C)[nH]c(/C=C2\C(=O)Nc3ccc(F)cc32)c1C,21.6%
7,CO[C@@H](C)Cn1c(=O)n(C)c2cnc3ccc(-c4cncc(C(C)(C)O)c4)cc3c21,7.66% (active)
8,Cc1c(N)ccc(-c2ccc(N)c(C)c2S(=O)(=O)O)c1S(=O)(=O)O,98.4%
9,CNC(=O)c1cc(Oc2ccc(NC(=O)Nc3ccc(Cl)c(C(F)(F)F)c3)c(F)c2)ccn1,3.89% (active)
10,COCCOc1cnc2ccn([C@H](C)c3nnc4c(F)cc(-c5cnn(C)c5)cn34)c(=O)c2c1,78.7%
11,N#Cc1c(-c2ccc(Cl)cc2)csc1NC(=O)Nc1cccc(C(F)(F)F)c1,11.1%
12,CC(=O)C1CC(C)CCC1C(C)C (stereo not drawn),55.4%
13,O=C(COc1cccc(/C=C2\Cc3ccc(Cl)cc3C2=O)c1)Nc1nccs1,88%
14,O=C(Cn1ccnc1)Nc1ccc(-c2nc3ccccc3s2)cc1,65.9%
15,CN1CCC(CNc2ccc3ncc(-c4cccc(OC(F)(F)F)c4)n3n2)CC1,-20.6% (active)

# System: SK-MEL-5 melanoma
# Test: as above
# Details: 10 µM unless noted
row,SMILES,growth
1,C=CC(=O)N1CCC(Oc2cc3c(Nc4ccc(Cl)c(Cl)c4F)ncnc3cc2OC)CC1,18.7%
2,FC(F)(F)c1ccc(CNc2ccc(Cc3c[nH]c4ncc(Cl)cc34)cn2)cn1,-59.8% (active)
3,O=S1(=O)OC(c2cc(Cl)c(O)c(Br)c2)(c2cc(Cl)c(O)c(Br)c2)c2ccccc21,107%
4,CC(C)(C)OC(=O)N1CCC(O)[C@@H](O[Si](c2ccccc2)(c2ccccc2)C(C)(C)C)[C@H]1/C=C/c1ccccc1 (stereo partly drawn),30.2%
5,Cc1cn(-c2cc(NC(=O)c3ccc(C)c(Nc4nccc(-c5cccnc5)n4)c3)cc(C(F)(F)F)c2)cn1,-22.5% (active)
6,Cc1cnc(Nc2ccc(OCCN3CCCC3)cc2)nc1Nc1cccc(S(=O)(=O)NC(C)(C)C)c1,-90.4% (active)
7,Cc1cccc(C)c1N1C(c2ccccc2)=NNC12C=CC(=O)c1c(O)cccc12 (stereo not drawn),-37.2% (active)
8,C=CC(=O)Nc1cccc(Nc2nc(Nc3ccc(N4CCN(C(C)=O)CC4)cc3OC)ncc2C(F)(F)F)c1,6.86% (active)
9,COc1ccc(/C(C)=C(\c2ccc(Cl)cc2)c2ccc(OCCN3CCCCCC3)cc2)cc1,48.3%
10,Cc1cc(C(=O)Nc2cc(Oc3ccc4nc(NC(=O)C5CC5)cn4n3)ccc2C)n(C)n1,23.6%
11,CO[C@H](C(=O)N[C@@H](CCCCNC(=O)OCc1ccccc1)C(=O)OC(C)(C)C)[C@@H]1Cc2cc3cc(OC4CC(OC5CC(O)C(O)C(C)O5)C(O)C(C)O4)c(C)c(O)c3c(O)c2C(=O)[C@H]1OC1CC(OC2CC(OC3CC(C)(O)C(O)C(C)O3)C(O)C(C)O2)C(O)C(C)O1 (stereo partly drawn),-97.7% (active)
12,CCN(CCCOc1ccc2c(Nc3cc(CC(=O)Nc4cccc(F)c4)[nH]n3)ncnc2c1)CCOP(=O)(O)O,99.8%
13,CC/C=C\C[C@H]1C/C=C2/C(=O)C=C[C@@H]2C/C=C\CCCC(=O)O1,-88.4% (active)
14,Cc1cn(-c2cc(NC(=O)c3ccc(C)c(Nc4nccc(-c5cnccn5)n4)c3)cc(C(F)(F)F)c2)cn1,57.9%
15,COc1cc2ncnc3c2cc1OCCCCCN(C)Cc1ccc(Br)cc1N3,72.7%
16,C[C@@]1(C(=O)Nc2ccc(F)nc2)CCCN1c1nc(Nc2cc(C3CC3)[nH]n2)c2cccn2n1,48.1%
17,C[C@]12O[C@H](C[C@]1(O)CO)n1c3ccccc3c3c4c(c5c6ccccc6n2c5c31)CNC4=O,-87% (active)
18,CCN1CCN(CCCN(C[C@H]2Cc3ccccc3CN2)[C@H]2CCCc3cccnc32)CC1,97.7%
19,COCc1c(-c2ccc(NC(=O)Nc3cc(C(F)(F)F)ccc3F)c(F)c2)c2c(N)ncnn2c1CN1CCOCC1,-78.9% (active)

row,SMILES,growth
1,COc1cc2cc(NCc3ccc(F)cc3)nc(C)c2cc1OC,38.3%
2,CC(=O)C1=C(C)NC(SCc2nnc(-c3ccc(C)cc3)o2)=NC1c1ccc(F)cc1 (stereo not drawn),99%
3,N#CC[C@H](C1CCCC1)n1cc(-c2ncnc3[nH]ccc23)cn1,84.8%
4,Cc1ccc(-[n+]2c3cc(N)c(C)cc3nc3cc(C)c(Nc4ccccc4)cc32)cc1,-100% (active)
5,COc1cc2cc(NCc3ccc(Cl)cc3)nc(C)c2cc1OC,31.3%
6,CC(=O)c1cnc2ccc(-c3cc(Cl)c(O)c(Cl)c3)nc2c1NC1CCC(CN(C)C)CC1 (stereo not drawn),-86.5% [2.5 µM] (active)
7,CCN(CC)c1cc2oc3cc(N)cc(=N)c-3nc2cc1C,-2.64% (active)
8,CO[C@H]1C[C@@H]2CC[C@@H](C)[C@@](O)(O2)C(=O)C(=O)N2CCCC[C@H]2C(=O)O[C@H]([C@H](C)C[C@@H]2CC[C@@H](O)[C@H](OC)C2)CC(=O)[C@H](C)/C=C(\C)[C@@H](O)[C@@H](OC)C(=O)[C@H](C)C[C@H](C)\C=C/C=C/C=C/1C,14.2%
9,COc1cccc(NC(=O)Nc2ccc(Nc3ncnc4sc5c(c34)CCN(C(=O)CCl)C5)cc2)c1,106%
10,CCN(CC)CCNC(=O)c1c(C)[nH]c(/C=C2\C(=O)Nc3ccc(F)cc32)c1C,-98% (active)
11,CO[C@@H](C)Cn1c(=O)n(C)c2cnc3ccc(-c4cncc(C(C)(C)O)c4)cc3c21,-96.5% (active)
12,Cc1c(N)ccc(-c2ccc(N)c(C)c2S(=O)(=O)O)c1S(=O)(=O)O,110%
13,CNC(=O)c1cc(Oc2ccc(NC(=O)Nc3ccc(Cl)c(C(F)(F)F)c3)c(F)c2)ccn1,-95.9% (active)
14,COCCOc1cnc2ccn([C@H](C)c3nnc4c(F)cc(-c5cnn(C)c5)cn34)c(=O)c2c1,47.5%
15,N#Cc1c(-c2ccc(Cl)cc2)csc1NC(=O)Nc1cccc(C(F)(F)F)c1,22.4%
16,CC(=O)C1CC(C)CCC1C(C)C (stereo not drawn),98.9%
17,O=C(COc1cccc(/C=C2\Cc3ccc(Cl)cc3C2=O)c1)Nc1nccs1,93.1%
18,O=C(Cn1ccnc1)Nc1ccc(-c2nc3ccccc3s2)cc1,39.2%
19,CN1CCC(CNc2ccc3ncc(-c4cccc(OC(F)(F)F)c4)n3n2)CC1,-99.1% (active)
